High-throughput results: PubChem BioAssay, several laboratories
CTSL1 counter: cathepsin L1 inhibition, PFM18AAP counter-screen | recombinant F. hepatica cathepsin L1, Z-Leu-Arg-MCA fluorescence | inhibition, % at 5.96 µM | 300,000 compounds, 0.49% hits | AID 1906;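 active = inhibition above the mean of all tested compounds plus 3 SD, set per screening campaign, cut at about 17% in these data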
A3G deaminase: APOBEC3G (human) deaminase inhibition; 330,000 compounds, 0.28% hits; recombinant A3G, ssDNA deamination FAM/TAMRA fluorescence; inhibition, % at 20 µM;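 active = inhibition of at least 40% at 20 µM, with no more than 30% in the related APOBEC3A deaminase screen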
A3A deaminase: blocks human APOBEC3A ssDNA deamination | inhibition, % at 20 µM | recombinant A3A, FAM/TAMRA ssDNA deamination fluorescence | 330,000 compounds, 0.41% hits;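 active = at least 40% inhibition at 20 µM here, with at most 30% in a related deaminase screen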
sPLA2-III inh: Blocks human group III sPLA2 activity; inhibition, % at 12.2 µM; Q9NZ20; 370,000 compounds, 0.56% hits; QFRET BODIPY PC-A2 liposome hydrolysis, fluorescence;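 active = inhibition above mean plus 3 SD of compounds lying within the high and low control bounds, cut at about 19% in these data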
Target sequence (Q9NZ20 whole entry, looked up): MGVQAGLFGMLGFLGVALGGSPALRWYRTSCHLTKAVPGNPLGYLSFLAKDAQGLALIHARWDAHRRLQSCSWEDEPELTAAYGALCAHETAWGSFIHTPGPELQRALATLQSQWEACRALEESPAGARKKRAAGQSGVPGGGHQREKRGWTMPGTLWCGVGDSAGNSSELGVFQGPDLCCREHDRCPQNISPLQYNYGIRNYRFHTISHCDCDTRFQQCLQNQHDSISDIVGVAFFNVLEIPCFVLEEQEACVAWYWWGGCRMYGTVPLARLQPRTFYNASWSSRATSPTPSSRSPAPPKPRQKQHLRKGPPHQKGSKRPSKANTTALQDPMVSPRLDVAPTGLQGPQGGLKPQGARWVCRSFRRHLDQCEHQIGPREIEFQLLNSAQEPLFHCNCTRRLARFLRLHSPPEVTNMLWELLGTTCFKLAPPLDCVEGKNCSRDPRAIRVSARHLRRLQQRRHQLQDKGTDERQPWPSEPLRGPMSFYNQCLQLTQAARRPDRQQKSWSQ
NALP1 inh: inhibitors of NALP1 inflammasome in yeast; inhibition, % at 10 µM; S. cerevisiae NALP1/ASC/caspase-1 growth, X-gal OD620, 72 h; AID 2071; 280,000 compounds, 0.61% hits; in the data active = inhibition mostly above about 24%, no sharp cut-off; inactive = mostly below about 32%
A3G conf: APOBEC3G (human) deaminase inhibition, confirmed. inhibition, % at 20 µM. 890 compounds, 72% hits. shares compounds with A3G deaminase. recombinant A3G ssDNA deaminase, UDG/FAM-TAMRA fluorescence;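 active = inhibition reaching a set limit in any replicate at 20 µM, the limit being 80% of the first screen's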
UDG A3G counter: E. coli UDG inhibition in APOBEC3G counter-screen | shares compounds with A3G deaminase | UDG counterscreen, FAM/TAMRA oligo fluorescence | inhibition, % at 20 µM | 710 tested, under 10 active;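 active = compounds giving 40% or more inhibition at 20 µM in any one of the three replicates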;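 also: inhibitors lower the FAM signal released by uracil excision and alkaline cleavage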
Each line names hits and unclear results; the compound was inactive in the other large screens (follow-up assays come after a bar, where shown). The list is not random: actives were taken first. Their share in the collection is about 2%.

O=C1C[C@H](c2ccc3ccccc3c2)N=C2N1/C(=C\c1ccccc1)[C@@H](c1ccccc1C(F)(F)F)N2Cc1ccc2c(c1)OCO2	none (no result: CTSL1 counter, A3G deaminase, A3A deaminase, NALP1 inh)
CCOc1cc(/C=C2\CCCc3c2nc2ccccc2c3C(=O)O)ccc1OC	A3G deaminase 48 | A3G conf inactive
CCC(C)[C@H](NC(=O)N1CC(=O)Nc2ccccc21)C(=O)N[C@@H](Cc1c[nH]c2ccccc12)C(=O)O (some centres undefined)	none
CCOC(=O)[C@]12CCCCC/C=C\1N(Cc1ccc(OC)cc1)C(=O)[C@H]2CC(=O)NCCCOC	none (no result: CTSL1 counter, A3G deaminase, A3A deaminase, NALP1 inh)
COc1cccc(Nc2n[nH]c(=S)s2)c1	A3G deaminase 58 | A3G conf 63 | UDG A3G counter inactive
CCc1ccc(NC(=O)CSc2nc(=O)n(CCCN(C)C)c3c2CCC3)cc1	A3G deaminase 65 (no result: NALP1 inh) | A3G conf inactive | UDG A3G counter inactive
O=C(/C=C/c1cc[n+](CC(=O)c2ccc3cccc4c3c2CC4)cc1)c1ccc2cccc3c2c1CC3	A3G deaminase 54 (no result: sPLA2-III inh, NALP1 inh) | A3G conf 55
C=C(C)C(=O)Nc1cccc(C2=NOC3(C2)C[C@@H](C(N)=O)N(C(=O)/C(C)=C/C)C3)c1 (some centres undefined)	A3G deaminase 86 (no result: NALP1 inh) | A3G conf 95
C=C(C)C(=O)Nc1cccc(C2=NOC3(C2)C[C@@H](C(N)=O)N(C(=O)CC(c2ccccc2)c2ccccc2)C3)c1 (some centres undefined)	A3G deaminase 70 (no result: NALP1 inh) | A3G conf 71 | UDG A3G counter inactive
Cc1ccc(C(c2nnnn2CS(=O)(=O)c2ccc(C)cc2)N2CCN(c3ncccn3)CC2)cc1 (centres undefined)	A3G deaminase 71 | A3G conf inactive
COc1ccc2oc(C(=O)Nc3cccc(S(=O)(=O)N4CCOCC4)c3)c(C)c2c1	none (no result: CTSL1 counter, NALP1 inh)
COC(=O)[C@]1(C)N[C@H](CN(C)C(=O)COc2ccccc2)[C@@H]2C(=O)N(C)C(=O)[C@@H]21	A3G deaminase 74 (no result: CTSL1 counter, NALP1 inh) | A3G conf inactive
COc1ccc(N2CCN(CCCNC(=O)Cn3c(=O)c4cccn4c4c(C)ccnc43)CC2)cc1	none (no result: CTSL1 counter, A3G deaminase, A3A deaminase, NALP1 inh)
C=C(C)C(=O)Nc1cccc(C2=NOC3(C2)C[C@H](C(N)=O)N(C(=O)CC#N)C3)c1 (some centres undefined)	A3G deaminase 74 (no result: sPLA2-III inh) | A3G conf 73
COC(=O)[C@]12C[C@H](CC(=O)N3CCOCC3)C(=O)N(Cc3ccco3)C1=C[C@H](C(C)C)O[C@@H]2C1CC1	none (no result: CTSL1 counter, A3G deaminase, A3A deaminase, NALP1 inh)
COc1ccc(S(=O)(=O)N2CCN(C(=O)CSc3nc4ccccc4nc3N3CCCCC3)CC2)cc1	none (no result: CTSL1 counter, A3G deaminase, A3A deaminase, NALP1 inh)
c1cc(SSc2ccncc2)ccn1	A3G deaminase 65 | A3G conf 71
O=C(O)COc1ccccc1/C=N/NC(=O)Cc1csc(Nc2cccc(C(F)(F)F)c2)n1	A3G deaminase 55 | A3G conf inactive | UDG A3G counter inactive
CC1(C)CC(=O)C2=C(C1)OC(N)=C(C#N)C2c1cn(-c2ccccc2)nc1-c1ccc(F)cc1 (centres undefined)	none
C=CCNc1ccc2c(c1)OC[C@@H](CC(C)C)NS2(=O)=O	none (no result: CTSL1 counter, A3G deaminase, A3A deaminase, NALP1 inh)
COc1ccc(S[C@]2(C(=O)NCc3ccccc3)CC(=O)N[C@@H]2c2ccc(OC)cc2)cc1	none (no result: CTSL1 counter, A3G deaminase, A3A deaminase, NALP1 inh)
C=C(C)C(=O)Nc1cccc(C2=NOC3(C2)C[C@H](C(N)=O)N(C(=O)c2ccccc2C(=O)c2ccccc2)C3)c1 (some centres undefined)	A3G deaminase 83 | A3G conf 88 | UDG A3G counter inactive
C=C(C)C(=O)Nc1cccc(C2=NOC3(C2)C[C@@H](C(N)=O)N(C(=O)/C=C/C=C/C)C3)c1 (some centres undefined)	A3G deaminase 89 (no result: NALP1 inh) | A3G conf 93 | UDG A3G counter inactive
COc1cc(C(=S)N2CCN(C(c3ccccc3)c3ccccc3)CC2)cc(OC)c1O	A3G deaminase 43 (no result: CTSL1 counter) | A3G conf inactive | UDG A3G counter inactive
O=C(NCc1cccnc1)C(=O)c1c[nH]c2ccccc12	none
O=C(NC1CCCCN(Cc2cccc(Cl)c2)C1=O)c1ccc(Cl)cc1Cl (centres undefined)	none (no result: CTSL1 counter, A3G deaminase, A3A deaminase, NALP1 inh)
C=CC(=O)NC1CCCCN(CC)C1=O (centres undefined)	none (no result: CTSL1 counter, A3G deaminase, A3A deaminase, NALP1 inh)
COc1cc(/C=C2\CCCc3c2nc2ccccc2c3C(=O)O)cc(Br)c1O	none
CCOC(=O)CNC(=O)CSc1nc2ccccc2c(=O)n1-c1ccc(Cl)cc1	none (no result: CTSL1 counter, A3G deaminase, A3A deaminase, NALP1 inh)
C=C(C)C(=O)Nc1cccc(C2=NOC3(C2)C[C@H](C(N)=O)N(C(=O)CC)C3)c1 (some centres undefined)	A3G deaminase 88 (no result: sPLA2-III inh) | A3G conf 92
Cc1ccc(C)n1-c1nc(=S)[nH][nH]1	A3G deaminase 59 | A3G conf 74 | UDG A3G counter inactive
COc1ccc2nc(NC(=S)N(C)C)sc2c1	A3G deaminase 61 | A3G conf 69 | UDG A3G counter inactive
CCN(CC)C(=O)CSc1nc2ccccc2c(=O)n1-c1cccc(OC)c1	none
ClC1(Cl)CC1Cn1c(C2CC2)nc2ccccc21 (centres undefined)	none
CCCC/C=C1/[C@@H](c2ccc(Cl)cc2)N(Cc2ccc3c(c2)OCO3)C2=N[C@@H](c3ccccc3)CC(=O)N21	none (no result: CTSL1 counter, A3G deaminase, A3A deaminase, NALP1 inh)
CC(C)c1cc(C(C)C)c(S(=O)(=O)N2CCC(C(=O)NCC3COCCO3)CC2)c(C(C)C)c1 (centres undefined)	none (no result: CTSL1 counter, A3G deaminase, A3A deaminase, NALP1 inh)
Cc1ccc(-n2c(SCC(=O)N/N=C/C=C\c3ccccc3[N+](=O)[O-])nnc2-c2ccccc2)cc1	none (no result: CTSL1 counter, A3G deaminase, A3A deaminase, NALP1 inh)
Cc1ccc(CN2CCN(Cc3cccn3-c3ccccn3)CC2CCO)cc1 (centres undefined)	none
COc1ccc(/C=C/C(=O)NNc2c(F)c(F)cc(F)c2F)cc1OC	A3G deaminase 60 | A3G conf inactive | UDG A3G counter inactive
COc1ccc(/C=C2\CC3(OC(=O)c4ccco4)CCCN2C3)cc1 (centres undefined)	none (no result: CTSL1 counter, A3G deaminase, A3A deaminase, NALP1 inh)
Cc1ccc2c(c1)C1CS(=O)(=O)N(CCc3ccccc3)CN1C2 (centres undefined)	none (no result: CTSL1 counter, A3G deaminase, A3A deaminase, NALP1 inh)
C(=N\NC1=Nc2cccc3cccc1c23)/c1ccccc1	A3G deaminase 41 | A3G conf inactive
